Source: PubChem BioAssay AID1159580 (chemical genetic matrix, 2015)
About 2,000 (36%) of roughly 5,500 compounds were called active. Roughly 18% stayed inconclusive and do not appear here. Cut-off read from the data, not from the text of the source: active = normalized growth mostly below about 0.91 (no sharp cut-off); inconclusive = no clear call, values can overlap the other calls; inactive = mostly above about 0.92. The list shows a part of the results.

Assay: chemical genetic growth profiling, strain panel (AID 1159580);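 note: tested at 20 µM; growth read once vehicle control cultures reached saturation at 30 °C; 1 = growth at the plate median or of vehicle wells; lower values mean less growth of the strain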
Details: S. cerevisiae deletion strains, growth OD

Measured: normalized growth

COc1cc(=O)n(C)c2c(OCC(O)C(C)(C)O)cccc12 (stereo not given)
inactive: locus YAL013W, strain DEP1, hits give low values 1.03 | locus YAL040C, strain CLN3, hits give low values 0.99 | locus YCL061C, strain MRC1 (second series), hits give low values 1.01 | locus YDR363W, strain ESC2, hits give low values 1.01 | locus YER002W, strain NOP16, hits give low values 0.999 | locus YJR075W, strain HOC1, hits give low values 1.01 | locus YNL128W, strain TEP1, hits give low values 0.99 | locus YNL175C, strain NOP13, hits give low values 1 | locus YNL197C, strain WHI3, hits give low values 1.02 | locus YNL224C, strain SQS1, hits give low values 1.01 | locus YOR083W, strain WHI5 (second series), hits give low values 1.02

CC(=O)O[C@@H]1CC(=O)[C@@]2(C)C(CC(=O)[C@]3(C)C2CC[C@@]2(C)[C@H](c4ccoc4)OC(=O)C4OC423)C1(C)C (stereo not given in full)
inactive: locus YBR021W, strain FUR4, hits give low values 0.98 | locus YBR229C, strain ROT2, hits give low values 0.991 | locus YCL029C, strain bik1, hits give low values 1.01 | locus YDL035C, strain GPR1, hits give low values 0.987 | locus YDL074C, strain BRE1, hits give low values 0.976 | locus YDL101C, strain DUN1, hits give low values 0.996 | locus YDL134C, strain PPH21, hits give low values 1.01 | locus YDL185W, strain tfp1, hits give low values 1.02 | locus YDL192W, strain arf1, hits give low values 1.01 | locus YDR101C, strain arx1, hits give low values 1 | locus YDR162C, strain NBP2, hits give low values 1 | locus YDR318W, strain mcm21, hits give low values 1 | locus YDR388W, hits give low values 1.01 | locus YDR502C, strain sam2, hits give low values 1 | locus YEL061C, strain CIN8, hits give low values 0.998 | locus YER110C, hits give low values 1.01 | locus YER155C, strain BEM2, hits give low values 1 | locus YER167W, strain BCK2, hits give low values 0.993 | locus YGL078C, strain dbp3, hits give low values 1.01 | locus YGL086W, strain mad1, hits give low values 1.01 | locus YGL248W, strain PDE1, hits give low values 0.995 | locus YGR135W, strain pre9, hits give low values 1 | locus YGR229C, strain SMI1, hits give low values 0.988 | locus YGR252W, strain gcn5, hits give low values 0.976 | locus YHR079C, strain IRE1 (second series), hits give low values 1.01 | locus YHR094C, strain hxt1, hits give low values 1 | locus YHR129C, strain ARP1, hits give low values 1 | locus YHR200W, strain rpn10, hits give low values 1 | locus YIL066C, strain RNR3, hits give low values 1 | locus YIL073C, strain SPO22, hits give low values 1.04 | locus YIL125W, strain kgd1, hits give low values 1 | locus YIR030C, strain dcg1, hits give low values 1.01 | locus YJL095W, strain BCK1, hits give low values 0.963 | locus YJL134W, strain LCB3, hits give low values 0.999 | locus YJL168C, strain set2, hits give low values 1.01 | locus YJL187C, strain SWE1 (second series), hits give low values 0.996 | locus YKL009W, strain mrt4, hits give low values 1.01 | locus YKL068W, hits give low values 1.01 | locus YKL085W, strain MDH1 (second series), hits give low values 1.03 | locus YKL085W, strain MDH1, hits give low values 1.03 | locus YKL190W, strain CNB1, hits give low values 1 | locus YKR001C, strain vps1, hits give low values 1.01 | locus YLR039C, strain RIC1, hits give low values 1.02 | locus YLR058C, strain SHM2, hits give low values 0.998 | locus YLR102C, strain apc9, hits give low values 1.01 | locus YLR262C, strain YPT6, hits give low values 1.05 | locus YLR268W, strain sec22, hits give low values 0.998 | locus YLR371W, strain rom2, hits give low values 1 | locus YLR418C, strain cdc73, hits give low values 0.996 | locus YML016C, strain PPZ1, hits give low values 1 | locus YML032C, strain rad52, hits give low values 1.01 | locus YML124C, strain tub3, hits give low values 1.01 | locus YMR078C, strain ctf18, hits give low values 1.02 | locus YMR223W, strain ubp8, hits give low values 1.01 | locus YMR307W, strain GAS1, hits give low values 0.994 | locus YNL067W, strain RPL9B, hits give low values 0.997 | locus YNL233W, strain BNI4, hits give low values 0.993 | locus YNL250W, strain rad50, hits give low values 1.04 | locus YNL271C, strain bni1, hits give low values 1 | locus YNL298W, strain CLA4, hits give low values 1.01 | locus YNL307C, strain MCK1, hits give low values 1.03 | locus YNL322C, strain KRE1, hits give low values 1 | locus YNR052C, strain pop2, hits give low values 1.01 | locus YOL006C, strain TOP1, hits give low values 0.912 | locus YOL012C, strain htz1 0.729 | locus YOL147C, strain pex11, hits give low values 1 | locus YOR061W, strain CKA2, hits give low values 1 | locus YOR069W, strain VPS5, hits give low values 0.996 | locus YOR136W, strain idh2, hits give low values 1.02 | locus YOR144C, strain elg1, hits give low values 1.01 | locus YOR184W, strain ser1, hits give low values 1.02 | locus YOR316C, strain cot1, hits give low values 1.01 | locus YPL055C, strain LGE1, hits give low values 0.989 | locus YPL241C, strain CIN2, hits give low values 0.997 | locus YPR119W, strain clb2, hits give low values 1.02 | locus YPR141C, strain kar3, hits give low values 1.01 | locus YPR163C, strain tif3, hits give low values 1.01 | locus YPR167C, strain met16, hits give low values 1.02 | strain wtn01, hits give low values 1.01
